# Tests used:
# [1] = tested on: Human papillomavirus type 1a protein E7 (residues 44-93); test: small molecules binding HPV E7 44-93 – biochemical, small-molecule microarray, residues 44-93, 635 nm fluorescence, primary screen (AID 1108); settings: fluorescence 635 nm, higher = more signal;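 note: E7 fragment applied at 1 µg/mL in TBST for 1 h at 4 C; score combines spot fluorescence with its signal to noise ratio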
# [2] = hepatitis C replication reporter changes, two-sided – Huh7 cells, luciferase reporter, HCV replication inhibitor project, primary screen (AID 1109); settings: Huh7 HCV replicon luciferase reporter, 48 h; higher = more signal;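 note: huh7 hepatoma cells harbouring a luciferase neomycin HCV replicon reporter; luciferase luminescence as measure of HCV replicon replication; test concentration not given here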
# [3] = target: Left-right determination factor 2 (Homo sapiens) (UniProt O00292); test: small molecules binding LEFTY2 protein – biochemical, small-molecule microarray, 635 nm fluorescence scan, primary screen (AID 1110); settings: higher = more signal
# [4] = target: Calmodulin-1 (Homo sapiens) (UniProt P0DP23); test: small molecules binding calmodulin-1 with EGTA – biochemical, small-molecule microarray, Cy5-labelled CALM1, profiling panel (AID 1111); settings: Cy5-CALM1 binding fluorescence, higher = more signal;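 note: labelled calmodulin applied in Tris saline Tween buffer holding calcium plus EGTA and DTT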
# [5] = target: Calmodulin-1 (Homo sapiens) (UniProt P0DP23); test: small molecules binding Ca-loaded calmodulin-1 – biochemical, small-molecule microarray, Cy5-labelled CALM1, plus calcium, artefact control for SMM control-protein annotation, profiling panel (AID 1112); settings: Cy5-CALM1 binding fluorescence, higher = more signal;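 note: score merges spot fluorescence with signal to noise from triplicate slides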
# [6] = probe aWnt5a binding to arrayed compounds – biochemical, biotinylated probe, 635/667 nm fluorescence, primary screen (AID 1113); settings: small-molecule microarray, higher = more signal;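 note: score merges 667 nm fluorescence intensity with signal-to-noise per printed feature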
# [7] = probe aShh binding to arrayed compounds – biochemical, biotinylated probe, 635/667 nm fluorescence, primary screen (AID 1114); settings: small-molecule microarray, higher = more signal;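 note: probe is biotin-labelled aShh protein from a stem cell growth factor screen; measures binding of labelled protein to compounds printed on the slide; score merges feature fluorescence at 667 nm with signal-to-noise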
# [8] = probe aNog binding to arrayed compounds – biochemical, biotinylated probe, 635/667 nm fluorescence, primary screen (AID 1115); settings: small-molecule microarray, higher = more signal;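 note: probe is biotinylated aNog protein used at 0.15 µg/mL for 1 h at 4 C; z-score combines 667 nm fluorescence of each spot with its signal to noise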
# [9] = target: Torsin-1A-interacting protein 1 (Homo sapiens) (UniProt Q5JTV8); test: compound microarray binding of lysate hLAP1 – cell lysate, small-molecule microarray, COS7 lysate, 635/667 nm fluorescence, primary screen (AID 1116); settings: 635 nm fluorescence, higher = more signal
# [10] = target: Alpha-bungarotoxin (Bungarus multicinctus) (UniProt P60615); test: compounds binding labelled alpha-BTX control protein – biochemical, small-molecule microarray, Alexa647 label, 635/667 nm fluorescence, artefact control for SMM control protein annotation, profiling panel (AID 1117); settings: alpha-BTX-A647 binding fluorescence, higher = more signal
# Sequence of Alpha-bungarotoxin (Bungarus multicinctus) (P60615 whole entry, looked up): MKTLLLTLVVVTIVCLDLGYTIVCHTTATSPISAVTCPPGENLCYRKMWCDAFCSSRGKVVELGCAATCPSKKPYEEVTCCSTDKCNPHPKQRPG
# Sequence of Torsin-1A-interacting protein 1 (Homo sapiens) (Q5JTV8 whole entry, looked up): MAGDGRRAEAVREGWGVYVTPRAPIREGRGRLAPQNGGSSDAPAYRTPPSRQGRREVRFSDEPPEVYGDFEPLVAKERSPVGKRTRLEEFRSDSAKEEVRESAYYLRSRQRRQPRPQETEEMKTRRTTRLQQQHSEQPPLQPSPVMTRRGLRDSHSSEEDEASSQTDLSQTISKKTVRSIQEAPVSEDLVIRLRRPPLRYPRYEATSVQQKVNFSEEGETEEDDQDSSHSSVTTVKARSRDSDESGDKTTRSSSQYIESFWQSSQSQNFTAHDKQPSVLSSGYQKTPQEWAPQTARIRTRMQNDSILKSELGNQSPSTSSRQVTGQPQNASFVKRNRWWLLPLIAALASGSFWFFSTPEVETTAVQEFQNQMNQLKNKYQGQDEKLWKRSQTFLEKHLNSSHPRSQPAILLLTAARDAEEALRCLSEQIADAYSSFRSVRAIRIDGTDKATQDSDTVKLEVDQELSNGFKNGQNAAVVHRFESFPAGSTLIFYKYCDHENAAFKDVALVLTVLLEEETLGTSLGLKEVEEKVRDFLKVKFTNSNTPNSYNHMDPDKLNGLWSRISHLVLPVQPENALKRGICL
# Sequence of Left-right determination factor 2 (Homo sapiens) (O00292 whole entry, looked up): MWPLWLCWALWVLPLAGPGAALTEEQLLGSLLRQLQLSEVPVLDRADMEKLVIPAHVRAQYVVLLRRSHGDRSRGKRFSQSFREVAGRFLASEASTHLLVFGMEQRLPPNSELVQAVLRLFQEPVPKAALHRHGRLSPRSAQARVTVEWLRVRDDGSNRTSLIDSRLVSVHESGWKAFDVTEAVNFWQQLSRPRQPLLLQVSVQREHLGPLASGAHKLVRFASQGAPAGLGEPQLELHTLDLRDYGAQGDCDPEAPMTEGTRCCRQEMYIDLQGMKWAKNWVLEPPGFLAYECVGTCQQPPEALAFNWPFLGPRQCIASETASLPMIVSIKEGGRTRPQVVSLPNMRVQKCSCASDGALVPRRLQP
SMILES,composite z-score [1],z-score [2],composite z-score [3],composite z-score [4],composite z-score [5],composite z-score [6],composite z-score [7],composite z-score [8],composite z-score [9],composite z-score [10]
CC(=O)OC[C@H]1O[C@H](CC=NOCC[C@@H]2C=C[C@H](OC(C)=O)[C@@H](COC(C)=O)O2)C=C[C@@H]1OC(C)=O,1.02,0.111,0.888,-0.981,-0.171,-0.001,-0.0904,-0.216,-0.0873,0.408
CC(=O)OC[C@H]1O[C@@H](ON=C2[C@H]3CCn4c(=O)n(-c5ccccc5)c(=O)n4[C@H]3[C@H](O)[C@@H]3O[C@H]23)[C@H](OC(C)=O)[C@@H](OC(C)=O)[C@@H]1OC(C)=O,1.08,-3.07,0.664,-0.0898,-0.268,-0.101,0.0902,-0.0563,0.479,0.393
C=CC[C@@H]1C=C[C@H](ON=CC[C@@H]2C=C[C@H](OC(C)=O)[C@@H](COC(C)=O)O2)[C@@H](CO)O1,1.25,0.563,0.514,0.501,-0.0909,0.423,0.113,-0.467,0.223,1.86
O=C(NN=C1C[C@@H](O)[C@@H](O)[C@@H]2[C@@H]3C(=O)N(c4ccc(F)cc4F)C(=O)[C@@H]3CC[C@H]12)OCc1ccccc1,1.35,-0.642,0.446,0.463,-0.235,-0.12,-0.0192,-0.406,0.747,0.555
CO[C@@H]1[C@H](O)CO[C@H]1C=Cc1ccccc1,0.258,-0.696,0.509,-0.0028,-0.144,0.0078,-0.16,-0.0563,0.0195,0.241
O=C1[C@H]2[C@H]3[C@H](O)[C@H](O)CC(=NOC[C@@H](O)COCc4ccco4)[C@@H]3CC[C@H]2C(=O)N1Cc1ccc2c(c1)OCO2,-0.772,0.0878,1.44,-0.982,-2.03,-0.172,-0.123,-0.34,0.0886,0.0167
COc1ccc(OC[C@@H](CO)OC)cc1,0.0047,-0.719,0.178,-0.584,-0.671,-0.244,0.0639,-0.0448,0.551,0.0276
CCOC(=O)[C@H](CC(C)C)NC(=O)CCC1CC(OC(=O)NCc2ccc3c(c2)OCO3)CC2(CCCC(COC(=O)NCCc3ccc(Cl)cc3)O2)O1 (stereo not given in full),0.838,0.225,0.582,-0.131,-0.572,-0.0556,-0.283,-0.363,0.426,0.983
C=CC[C@@H]1C=C[C@H](ON=C(C)CCN2CCCCc3nc(C)c(C)cc32)[C@@H](CO)O1,0.322,-0.197,1.25,-0.937,-1.72,-0.0276,0.0684,-0.444,0.533,-0.102
CO[C@@H]1COC(=O)[C@H](CCSC)NC(=O)CC=C[C@@H](C)COC(=O)[C@@H]2CCCN2C(=O)CC=C[C@H]1C,-0.427,-0.522,0.857,-0.776,-1.36,-0.0276,0.0278,-0.036,0.771,-0.245
COC(=O)[C@H](C)NC(=O)CCC1CC(OC(=O)NCc2cccc3ccccc23)CC2(CCCC(COC(=O)NCCOc3ccccc3)O2)O1 (stereo not given in full),1.33,-0.682,0.43,1.33,-0.232,-0.251,-0.138,-0.559,0.347,0.862
CC(C)=CCCC(C)=CCON=C1[C@H]2CCn3c(=O)n(-c4ccccc4)c(=O)n3[C@H]2[C@H](O)[C@@H]2O[C@H]12,1.35,-3.17,0.802,-0.198,-0.807,-0.154,-0.102,-0.061,0.458,0.514
CCOC(=O)CCN1C(=O)[C@H]2[C@H]3[C@H](O)[C@H](O)CC(=NOCC=C(C)CCC=C(C)C)[C@@H]3CC[C@H]2C1=O,-0.401,-0.469,0.631,0.113,-0.672,-0.1,-0.179,-0.0827,0.166,-0.0599
COC(=O)CC=C1c2ccccc2[C@H](OC)[C@H]1C,-0.887,-0.154,0.398,-0.452,-0.746,-0.0981,-0.138,-0.172,-0.035,-0.545
CC(CCN1CCCc2nc(C)c(C)cc21)=NO[C@H](C)c1cn([C@@H]2COC[C@H]2O)nn1,0.839,0.0504,0.831,-0.253,-0.718,-0.0478,0.0611,-0.158,0.695,0.102
CC(CCN1CCCCc2nc(C)c(C)cc21)=NO[C@H](C)c1cn([C@@H]2COC[C@H]2O)nn1,0.421,-0.219,1.35,-0.197,-0.835,-0.222,-0.112,-0.158,0.337,1.3

SMILES,composite z-score [1],z-score [2],composite z-score [3],composite z-score [4],composite z-score [5],composite z-score [6],composite z-score [7],composite z-score [8],composite z-score [9],composite z-score [10]
CCN1C(=O)[C@H]2[C@@H]3C(=CC[C@H]2C1=O)C(=O)[C@H]1O[C@H]1[C@H]3O,0.53,-5.32,0.705,-0.575,-1.4,0.0559,-0.138,-0.144,0.282,0.0607
COC(=O)CC=C[C@@H](C)[C@@H](C=NOC[C@@H](C)[C@H](OCc1ccccc1)C(C)C)OC,0.281,-0.759,0.364,-0.481,-0.79,-0.096,-0.19,-0.116,-0.062,0.215
COc1ccc2c(c1)O[C@@H](c1cccc(C(F)(F)F)c1)[C@H](O)C2=O,0.368,1.18,0.428,0.172,-0.427,-0.172,-0.304,-0.0496,0.342,0.375
COc1ccc(COC(=O)NN=C2C[C@@H](O)[C@@H](O)[C@@H]3[C@@H]4C(=O)N([C@@H](C)c5ccccc5)C(=O)[C@@H]4CC[C@H]23)cc1,-1.05,-1.66,-0.291,-0.0436,0.073,-0.0405,0.0121,0.314,-0.484,0.471
Cc1cc(C)c(-c2cc([C@H](C)ON=C[C@@H](C)[C@H](OCc3ccccc3)C(C)C)on2)c(C)c1,-1.42,-2.06,-0.0341,-0.27,-0.34,-0.0403,0.0815,-0.168,-0.601,0.108
CCN1C(=O)[C@H]2[C@H]3[C@H](O)[C@H](O)CC(=NO[C@H](C)c4cn([C@H](CO)Cc5ccccc5)nn4)[C@@H]3CC[C@H]2C1=O,0.485,-1.02,0.741,0.782,-0.0865,-0.0573,-0.358,0.202,0.476,1.29
COc1ccc(COC(=O)NN=C2C[C@@H](O)[C@@H](O)[C@@H]3[C@@H]4C(=O)N(C5CCCCC5)C(=O)[C@@H]4CC[C@@H]23)cc1,0.14,-1.76,0.0141,-0.53,-0.811,-0.0529,-0.0769,-0.261,-0.011,0.229
CCCNC(=O)OC[C@H]1O[C@H](CCON=C[C@@H](C)[C@H](OCc2ccccc2)C(C)C)C=C[C@@H]1Oc1ccc(OC)cc1,0.427,-2.17,0.182,-0.755,-0.515,-0.156,-0.484,-0.196,-0.163,0.297
CC(C)=CCCC(C)=CCON=C1C[C@@H](O)[C@@H](O)[C@@H]2[C@@H]3C(=O)N(Cc4ccc5c(c4)OCO5)C(=O)[C@@H]3CC[C@@H]12,0.909,0.298,0.368,0.359,-0.0661,0.0388,-0.0396,0.824,0.999,0.59
COC(=O)[C@@H]1CC[C@H](C)[C@@H](c2ccc(C)cc2)N1C(=O)c1ccc(C=NOC[C@@H](O)[C@H]2O[C@@H]3OC(C)(C)O[C@@H]3[C@H]2O)cc1,1.15,-0.447,0.414,0.504,-0.12,-0.117,-0.0709,-0.168,0.555,0.776
CCc1cc2c(nc1CC)CCN(CCC(C)=NO[C@@H]1O[C@H](COC(C)=O)[C@@H](OC(C)=O)[C@H](OC(C)=O)[C@H]1OC(C)=O)C2,1.31,-0.998,1.3,-0.199,-0.502,0.0251,-0.291,-0.152,2.85,1.01
CON=C(C)CCN1CCCc2nc(C)c(C)cc21,0.365,0.115,0.685,-0.209,-1.02,-0.0405,0.151,0.177,0.501,0.0599
CC(C)[C@@H](OCc1ccccc1)[C@H](C)C=NOC[C@@H](O)[C@H]1O[C@@H]2OC(C)(C)O[C@@H]2[C@H]1O,0.436,-1.75,0.413,0.178,-0.606,-0.15,-0.634,0.848,0.145,0.278
O=C1[C@H]2[C@H]3[C@H](O)[C@H](O)CC(=NOC[C@@H](O)COCc4ccco4)[C@@H]3CC[C@H]2C(=O)N1C1CCCCC1,0.814,-0.337,0.72,-0.608,-1.66,-0.124,-0.206,-0.5,0.289,-0.0636
C[C@@H]1C=CCC(=O)OC[C@H](C)C(=O)N[C@@H](Cc2ccccc2)C(=O)OC1,-0.118,0.962,0.786,-0.273,-0.62,-0.118,-0.414,-0.17,-0.232,-0.0092
CCOC(=O)CCN1C(=O)[C@H]2[C@H]3[C@H](O)[C@H](O)CC(=NO[C@@H]4O[C@H](CO)[C@@H](O)[C@H](O)[C@H]4O)[C@H]3CC[C@H]2C1=O,0.0713,0.587,0.523,0.112,-0.847,-0.0286,-0.156,-0.0309,-0.127,0.263
